The source of these data is PubChem BioAssay (NCATS).

Results filed as inconclusive are left out. Entries that show only a call come without a potency. Calls of active or inactive are those of the source. The call rests on the fitted dose curve; in most records, active means well fitted inhibition curve with a large enough effect in the signal ratio, with a control signal flat (not every such curve was filed as active); inconclusive means small, poorly fitted or top-dose-only effect, or effect the other way, or a change in a side signal; inactive means flat fitted curve, though single readings scatter; the % refers to the signal ratio. Peptide text beside a SMILES is read from it.

The target in the assay is Peroxisome proliferator-activated receptor gamma (Homo sapiens) (UniProt P37231). The assay is described as follows: qHTS assay for small molecule antagonists of peroxisome proliferator-activated receptor gamma signaling (AID 588537). The settings on record: HEK293 PPARg-UAS-bla, beta-lactamase ratio, antagonist mode; series mostly up to 76.8 µM. The source says: NIH Chemical Genomics Center [NCGC]
Chain of Peroxisome proliferator-activated receptor gamma (Homo sapiens) (P37231 whole entry, looked up): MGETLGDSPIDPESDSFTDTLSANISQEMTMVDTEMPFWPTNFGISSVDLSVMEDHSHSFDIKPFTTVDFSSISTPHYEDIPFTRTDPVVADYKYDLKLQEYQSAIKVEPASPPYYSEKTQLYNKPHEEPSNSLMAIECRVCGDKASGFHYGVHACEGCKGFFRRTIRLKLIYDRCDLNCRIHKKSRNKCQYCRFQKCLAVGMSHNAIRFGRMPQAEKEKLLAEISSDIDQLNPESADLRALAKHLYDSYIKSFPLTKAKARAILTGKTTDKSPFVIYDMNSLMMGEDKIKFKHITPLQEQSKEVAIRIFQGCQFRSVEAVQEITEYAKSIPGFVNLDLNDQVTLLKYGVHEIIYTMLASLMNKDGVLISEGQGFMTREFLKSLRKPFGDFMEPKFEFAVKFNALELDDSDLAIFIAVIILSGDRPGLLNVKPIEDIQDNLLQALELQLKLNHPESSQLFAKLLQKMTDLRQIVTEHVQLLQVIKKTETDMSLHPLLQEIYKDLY
U.S. Environmental Protection Agency [EPA]
National Institutes of Environmental Health Sciences [NIEHS]
National Toxicology Program [NTP]
The Peroxisome proliferator-activated receptors (PPARs) are lipid-activated transcription factors of the nuclear receptor superfamily with three distinct subtypes namely PPAR alpha, PPAR delta (also called PPAR beta) and PPAR gamma. All these subtypes heterodimerizes with Retinoid X receptor (RXR) and these heterodimers regulate transcription of various genes. PPAR-gamma (glitazone receptor) ligands have been used in the treatment of type 2 diabetes and dyslipidaemia. It is involved in the regulation of glucose and lipid metabolism. PPAR-gamma activates certain genes like Paraoxonase 1 which is responsible for hydrolyzing organophosphates. PPAR-gamma ligands may also be therapeutically important in the treatment of coronary artery disease, obesity and cancer and atherosclerosis.
NCGC Assay Protocol Summary
Using a beta-lactamase reporter-gene under control of Peroxisome Proliferator-Activated-gamma (PPAR-gamma) response element, a cell-based assay [GeneBLAzer PPAR-gamma-UAS-bla assay developed by Invitrogen] was used to measure PPAR-gamma ligands signaling. GeneBLAzer PPAR-gamma-UAS-bla-HEK293 cells were used with assay medium containing 1% charcoal/dextran treated FBS. The assay was performed in clear bottom black Greiner 1536-well plates. Library compounds were measured for their ability to inhibit the reporter gene activity. Compounds were screened in a titration series in 1536-well format. The fluorescence intensity (405 nm excitation, 460/530 nm emission) was measured using an EnVision plate reader. Data was normalized relative to Rosiglitazone control (50 nM, 100%), and DMSO only wells (basal, 0%). Concentration-response titration points for each compound were fitted to the Hill equation yielding concentrations of half-maximal inhibition (IC50) and maximal response (efficacy) values.
qHTS protocol for PPAR-gamma beta-lactamase assay in antagonist mode
[Step] [Parameter] [Value] [Description]
1. Reagent; 5 uL; 3000 cells/well
2. Incubation; 37 C for 6-6.5 hrs
4. Controls (GW9662, PPAR-gamma antagonist); 23 nL,
5. Agonist (Stimulator); 1uL; Rosiglitazone at 50 nM (final) concentration
6. Incubation; 37 C for 16 hrs
7. Detection reagent; 1 uL of CCF4-dye
8. Incubation; RT for 2 hrs
9. Detection; Fluorescence; Envision plate reader
On the technique in general: Quantitative high-throughput screening tests each substance at several concentrations.
For the compound `NS(=O)(=O)c1cc(C(=O)O)c(NCc2ccco2)cc1Cl`, the Potency result was “inactive”.

On to `CS(=O)(=O)OCCCCOS(C)(=O)=O`, for which the Potency result was “inactive”. To `N[C@@H](Cc1cc(I)c(Oc2cc(I)c(O)c(I)c2)c(I)c1)C(=O)O` belongs 39.8 µM (active); to `CCN(CC)C(=S)SSC(=S)N(CC)CC`, “inactive”. To `c1ccc2[nH]c(-c3cscn3)nc2c1` belongs “inactive”; to `CCCc1cc(=O)[nH]c(=S)[nH]1`, “inactive”; to `COC(=O)[C@H](Cc1ccccc1)NC(=O)[C@@H](N)CC(=O)O` (H-Asp-Phe-OMe), “inactive”.

On to `COc1cc(OC)c(C(=O)CCCN2CCCC2)c(OC)c1`, for which the Potency entry is “inactive”.

In the case of `CC1(C)NC(=O)N(c2ccc([N+](=O)[O-])c(C(F)(F)F)c2)C1=O`, the Potency entry was “inactive”. Next, `O=c1c(O)c(-c2ccc(O)cc2O)oc2cc(O)cc(O)c12`: “inactive”. To `CNC[C@H](O)c1ccc(O)c(O)c1` belongs “inactive”.
